# Measured values as given in PubChem BioAssay AID720504 (National Center for Advancing Translational Sciences (NCATS), 2013).
# The campaign covered roughly 360,000 compounds. About 10,000 (2.8%) were called active. Another 4% or so got no clear call; they are omitted. Many of the other results were omitted from the sample, so actives are more common in it than they were. Unmarked numbers belong to inactive results. Calls follow the shape of the dose curve; as a rule, active = well fitted inhibition curve with a large enough effect; inconclusive = small, poorly fitted or top-dose-only effect; inactive = flat fitted curve, though single readings scatter.
# Molecular target: Serine/threonine-protein kinase PLK1 (Homo sapiens) (UniProt P53350)
# Sequence (P53350 whole entry, looked up, the tested form may be a part): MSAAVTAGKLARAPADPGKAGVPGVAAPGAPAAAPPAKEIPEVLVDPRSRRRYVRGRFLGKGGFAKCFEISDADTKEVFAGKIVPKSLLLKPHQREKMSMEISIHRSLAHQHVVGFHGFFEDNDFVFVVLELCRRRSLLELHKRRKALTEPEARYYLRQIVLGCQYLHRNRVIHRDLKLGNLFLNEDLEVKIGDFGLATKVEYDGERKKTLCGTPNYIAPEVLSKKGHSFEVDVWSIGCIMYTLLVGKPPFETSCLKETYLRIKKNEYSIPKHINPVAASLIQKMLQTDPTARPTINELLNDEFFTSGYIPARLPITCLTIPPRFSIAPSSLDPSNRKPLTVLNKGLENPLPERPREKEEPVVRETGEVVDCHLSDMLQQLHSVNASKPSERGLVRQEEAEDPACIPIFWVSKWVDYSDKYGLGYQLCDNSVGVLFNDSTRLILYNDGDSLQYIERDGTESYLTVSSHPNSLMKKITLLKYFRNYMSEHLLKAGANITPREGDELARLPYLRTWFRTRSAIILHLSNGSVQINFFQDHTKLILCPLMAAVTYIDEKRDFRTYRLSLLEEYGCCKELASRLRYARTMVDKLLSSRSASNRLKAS
# Assay: qHTS for Inhibitors of PLK1-PDB (polo-like kinase 1 - polo-box domain): Primary Screen; also: nearly all actives have a fitted effect of over 65% in size; as to max response, negative = inhibition: series mostly up to about 57 µM
# Settings: Plk1 PBD binding of FITC phosphopeptide, fluorescence polarization
# % is scaled to controls: 0 for no effect and ±100 for the full control effect; potency is read from the fitted curve at half-maximal effect.
Compound,"max response, negative = inhibition [%]",Potency
C=CCc1ccccc1OCC(O)CN1CCN(CCO)CC1 (stereo not drawn),1.6,–
COc1ccc(S(=O)(=O)NCC(=O)NCc2cc(=O)n(C)c(=O)n2C)cc1F,-15.2,–
CCCNC(=O)c1cc(C2CCCCN2C(=O)OC)on1 (stereo not drawn),-6.79,–
O=C(NCc1cccnc1)c1ccc2nc([C@@H]3O[C@H](CO)[C@H](O)[C@H](O)[C@H]3O)[nH]c2c1,-4.09,–
CC(C)C1CCN(C(=O)C2CCC(=O)N(C3CCCCCC3)C2)CC1 (stereo not drawn),0.565,–
CCC1OC(C2CC2)CC2=C1C(=O)OC(C)(C)O2 (stereo not drawn),-2.05,–
Cc1cccc(N2C(=O)c3ccc(C(=O)Nc4cccc(C(=O)O)c4)cc3C2=O)c1,2.25,–
CCCOC(=O)c1ccc(N2C(=O)c3ccccc3C2=O)cc1,-2.78,–
Nc1cccc(OCCCCCOc2cccc(N)c2)c1,1.62,–
O=C1OCCOC2CCCc3oc(-c4ccccc4)c1c32 (stereo not drawn),-1.47,–
Cc1ccc(CNC(=O)Nc2nnc([C@H]3C[C@H](O)[C@@H](CO)O3)s2)cc1,6.99,–
CCCCCCCCN1C(=O)[C@H](CC(=O)NCc2cccc3ccccc23)C[C@@]2(C(=O)OC)CCCCC=C12,-2.64,–
O=C(Nc1ccccc1)C1CCN(C(=O)c2ccc(Br)cc2)CC1,1.93,–
C[N+](C)(C)CCNC(=O)c1c[nH]c2ccccc12,-0.504,–
CC1(C(=O)NS(=O)(=O)c2ccc3ccccc3c2)CCN1C(=O)C1(c2ccc(Cl)cc2)CCC1 (stereo not drawn),–,42.3 µM (active)
COc1cccc(CC(=O)OCC(=O)NCc2ccc3c(c2)OCO3)c1,-5.11,–
Cc1ccc(S(=O)(=O)N2CCCCC2)cc1NC(=O)CCNC(=O)c1ccccc1Cl,-0.377,–
CNS(=O)(=O)c1ccc2c(c1)[nH]c(=S)n2C,-13.6,–
CC(C)c1ccc(CC(=O)N2CCC2(C)C(=O)NS(=O)(=O)c2ccc(C(C)(C)C)cc2)cc1 (stereo not drawn),-5.51,–
O=C(NC1CCCC1)C1c2ccccc2OCC(=O)N1CC(F)(F)F (stereo not drawn),-3.82,–
COc1cc(C(=O)NCc2ccncc2)cc(Br)c1OCc1ccccc1,-15.6,–
COc1ccc2c(c1)CCCO[C@]21O[C@H](CCO)C[C@H](O)[C@H]1O,-7.9,–

Compound,"max response, negative = inhibition [%]",Potency
CN(C)/C=C/C(=O)c1ccccc1F,-6.3,–
CCN1/C(=C\c2ccc3ccccc3[n+]2CC)Sc2cc(C)ccc21,18.1,–
CC1(C)Cc2ccccc2-c2[nH]c(=S)[nH]c(=O)c21,-13.9,–
COc1ccc(N2CCN(C(=S)Nc3ccc(S(N)(=O)=O)cc3)CC2)cc1,–,13.4 µM (active)
COCCNC(=O)C1(C)CCCN(Cc2cccc(F)c2)C1 (stereo not drawn),-4.61,–
COc1ccc(C(=O)Nc2c(Cl)cc(Cl)cc2C(=O)N2CCC(C)CC2)cc1,-14.4,–
O=C(NCc1cccnc1)Nc1ccccc1F,-0.233,–
Cc1cc(C(=O)N/N=C/c2ccc(O)c([N+](=O)[O-])c2)c(C)n1-c1ccc(F)cc1,-24.1,–
CCCCN1C(=O)C(CC(=O)NC(c2ccccc2)c2ccccc2)CC(C(=O)N2CCOCC2)=C1C (stereo not drawn),-4.16,–
O=C(Nc1cccc2cccnc12)c1ccc2sc([C@H]3C[C@H](O)[C@@H](CO)O3)nc2c1,3.77,–
Cc1c(C(=O)c2cccc([N+](=O)[O-])c2)c2ccccn2c1CCC#N,-8.17,–
CC(C)C[C@H]1CNC(=S)N1C[C@H]1CCCN1C[C@H](Cc1ccc(O)cc1)N1C[C@H](Cc2ccc(O)cc2)N(CC2CCCCC2)C1=S,1.95,–
CC(OC(=O)c1cccnc1Cl)C(=O)NC1CCCCC1 (stereo not drawn),1.67,–
CC(=O)Nc1ccc(S(=O)(=O)NCCc2ccccc2)cc1,0.463,–
C#Cc1cc(N2CCN(C(=O)c3ccoc3)CC2)n2nc(-c3cccc(Cl)c3)cc2n1,-12,–
COc1c(O)ccc2c1CN1CCc3cc4c(cc3C1C2)OCO4 (stereo not drawn),–,23.8 µM (active)
CCOC(=O)N1CCN(S(=O)(=O)c2ccc(-n3cnnn3)cc2)CC1,-22.3,–
O=[N+]([O-])c1cccc(/C([O-])=C(/C(=S)Nc2ccccc2F)[n+]2ccccc2)c1,-15,–
CCCC/S(C)=N/S(=O)(=O)c1ccc(C)cc1 (stereo not drawn),-5.69,–
CCn1c(=S)[nH]c2cc(S(=O)(=O)N3CCOCC3)ccc21,–,29.9 µM (active)
CN(C)CCCOc1ccc(-c2ccc3nccn3c2)cn1,-0.941,–
O=C(C1CCN(S(=O)(=O)c2cnc[nH]2)CC1)N1CCN(Cc2ccc3c(c2)OCO3)CC1,–,2.99 µM (active)

Compound,"max response, negative = inhibition [%]",Potency
CC(C)N1CCc2c(sc(NC(=O)Cc3ccccc3)c2C#N)C1,-26,–
O=C1NC[C@H](CCCCN2C[C@H](Cc3ccc(O)cc3)N(CC3CCCCC3)C(=O)C2=O)N(CCc2ccccc2)C1=O,-5.25,–
COc1ccc(C(=O)NCc2nnc(SCCOc3ccccc3)n2C)cc1,–,16.8 µM (active)
O=C(Nc1ccc(N2CCOCC2)cc1)c1cccc2c(-c3ccc(F)c(F)c3)coc12,-15,–
CC(=O)NS(=O)(=O)c1ccc(NC(=O)/C=C/c2ccccc2Cl)cc1,–,29.9 µM (active)
CCOc1cc(/C=N/n2cnnc2)c(Br)cc1O,-5.37,–
COc1cc(C)c(S(=O)(=O)N2CCOCC2)c(C)c1C,-14.4,–
O=C1NC[C@@H](CCCCN2CCN(CCc3ccc(O)cc3)C(=O)C2=O)N(CC2CCCCC2)C1=O,-8.33,–
CN(C)CCOC1c2ccccc2-c2ccccc21,–,29.9 µM (active)
Cn1nnnc1SCc1cc(=O)[nH]c2ccccc12,-18.7,–
C[C@H](CO)N1C[C@H](C)[C@@H](CN(C)C(=O)c2cnccn2)Oc2ncc(Br)cc2C1=O,-5.95,–
O=C(NCc1ccccc1)c1ccc(S(=O)(=O)Nc2cccc(C(F)(F)F)c2)cc1,-14.9,–
COc1ccc(NC(=O)N(C)C[C@H]2Oc3ncc(C#C[C@@H](C)O)cc3C(=O)N([C@H](C)CO)C[C@H]2C)cc1,-0.325,–
Cc1ccc2[nH]cc(CCCN3C(=O)c4ccccc4C3=O)c2c1,–,29.9 µM (active)
COc1ccc([C@H]2N[C@]3(CCCN(CC4CCCCC4)C3=O)[C@H]3C(=O)N(C)C(=O)[C@@H]23)cc1,-7.68,–
Cc1ccccc1S(=O)(=O)N1[C@@H](c2cccc(Cl)c2)C(C(=O)OC(C)(C)C)=CC[C@H]1c1ccc(Cl)cc1,-12.6,–
COc1ccc(-c2nnc(SCC(=O)Nc3cccnc3Cl)n2C)cc1,-2.41,–
Cc1cc(C)c(C#N)c(SCc2ccc3c(c2)OCO3)n1,-1.63,–
COc1ccc(CC(=O)NCc2nnc(SCC(=O)Nc3nccs3)n2C)cc1,3.83,–
CNc1cncc(-c2ccc(NS(C)(=O)=O)cc2)n1,6.53,–
CC(C)NC(=O)C1(C)CCCCCN1C(=O)c1ccc(-c2ccccc2)cc1 (stereo not drawn),-8.92,–
Cc1cc(C(=O)CC#N)c(C)n1-c1c(C)n(C)n(-c2ccccc2)c1=O,–,21.2 µM (active)

Compound,"max response, negative = inhibition [%]",Potency
Cc1cccc(-c2cnc(C(O)c3cc(C)cc(C)c3)[nH]2)c1 (stereo not drawn),-12,–
O=C(/C=C/c1ccccc1Cl)Nc1ccc(S(=O)(=O)Nc2ncccn2)cc1,-7.83,–
Cn1c(=O)oc2cc(S(=O)(=O)NCCC(=O)NCc3ccccc3Cl)ccc21,–,23.8 µM (active)
O=c1ccc2c(-c3ccccc3S(=O)(=O)O)c3ccc(O)c(O)c3oc-2c1O,–,7.52 µM (active)
O=C(C[C@H]1CC[C@H]2[C@@H](COC[C@H](O)CN2C(=O)c2ccccn2)O1)N1CCN(c2ccccc2)CC1,-2.29,–
N#Cc1ccc(OCC(=O)Nc2nc(-c3ccccn3)cs2)cc1,–,8.44 µM (active)
CCn1c(=S)sc2c(=O)n(CC(=O)Nc3ccc(OC)cc3)c(C)nc21,–,33.6 µM (active)
CC(OC(=O)C1CC(=O)N(Cc2ccccc2)C1)C(=O)Nc1ccccc1[N+](=O)[O-] (stereo not drawn),-3.81,–
CN1OC[C@@H]2CN(C(=O)c3cccnc3)[C@H](c3ccc(N4CCCCC4)cc3)C[C@@H]21,-6.62,–
Oc1ccc2ccc3cccc[n+]3c2c1,–,4.74 µM (active)
CC(=O)Nc1ccccc1NC(=O)c1cc(C)cc(C)c1,–,9.47 µM (active)
Cc1cc(C(=O)OCC(=O)Nc2nccs2)c2ccccc2n1,–,3.36 µM (active)
C=CCn1c(SCc2ccccc2)nc2c1c(=O)[nH]c(=O)n2C,–,26.7 µM (active)
Cc1ccc(/C=C2\CCn3c2nc2cc(C(=O)O)ccc2c3=O)c(C)c1,-12.7,–
CN(C)/C=C1\C=C(c2ccccc2)OC1=O,-6,–
CN(Cc1ccccc1)C(=O)CCC1CCN(C(=O)c2ccco2)CC1,-7.2,–
C[C@H](NC(=O)CC[C@H]1O[C@@H](n2ccc(=O)[nH]c2=O)[C@H](O)[C@@H]1O)c1cccc2ccccc12,-3.83,–
O=C(CCC(=O)OCc1ccc(Cl)cc1)Nc1ccccc1,-4.01,–
CCc1ccccc1N(CC(=O)NCC1CCCO1)C(=O)CCC(=O)Nc1nccs1 (stereo not drawn),–,21.2 µM (active)
COc1ccc(CCN2CC(C(=O)OCC(=O)NCc3ccccc3Cl)CC2=O)cc1OC (stereo not drawn),-3.96,–
CCOC(=O)c1c(Cc2ccc(Cl)cc2)c[nH]c1C,-3.47,–
O=C(Nc1ccc(F)cc1)C(CCc1ccccc1)N1CCN(CC(=O)N2CCCC2)CC1 (stereo not drawn),-3.84,–
